Experimental data: PubChem BioAssay (Tox21)
Records with an inconclusive call do not appear. The source made the active and inactive calls. Unless noted, the call rests on the fitted dose curve.

Columns and labels:
[1] = Nuclear factor erythroid 2-related factor 2/antioxidant responsive element (Nrf2/ARE) small molecule agonists: qHTS cell viability counter screen in human keratinocytes (AID 1919968; active means well fitted curve in the direction sought with a large enough effect in the repeat runs; an effect the other way counts as inactive or inconclusive; further: nearly all actives have a fitted effect of over 55% in size; further: potency means the concentration at half of the fitted maximal effect)
How it was run: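 KeratinoSens cells (HaCaT keratinocytes stably carrying an ARE-luciferase reporter) were seeded at 1,500 cells/well and rested 5 h at 37 C/5% CO2. They were then exposed to compounds in DMSO for 23 h. Viability was read by CellTiter-Fluor fluorescence after 1 h.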

[2] = Nuclear factor erythroid 2-related factor 2/antioxidant responsive element (Nrf2/ARE) small molecule agonists: luciferase reporter gene qHTS assay in human keratinocytes (AID 1919969); further: nearly all actives have a fitted effect of over 35% in size; further: potency means the concentration at half of the fitted maximal effect
[3] = molecular target: KiSS-1 receptor (Homo sapiens) (UniProt Q969F8); assay: Human kisspeptin (KISS1R) small molecule agonists, calcium flux assay in KISS1R-HEK293 cells (AID 1920064; active means well fitted curve in the direction sought with a large enough effect in the repeat runs; an effect the other way counts as inactive or inconclusive)
Chain of KiSS-1 receptor (Homo sapiens) (Q969F8 whole entry, looked up): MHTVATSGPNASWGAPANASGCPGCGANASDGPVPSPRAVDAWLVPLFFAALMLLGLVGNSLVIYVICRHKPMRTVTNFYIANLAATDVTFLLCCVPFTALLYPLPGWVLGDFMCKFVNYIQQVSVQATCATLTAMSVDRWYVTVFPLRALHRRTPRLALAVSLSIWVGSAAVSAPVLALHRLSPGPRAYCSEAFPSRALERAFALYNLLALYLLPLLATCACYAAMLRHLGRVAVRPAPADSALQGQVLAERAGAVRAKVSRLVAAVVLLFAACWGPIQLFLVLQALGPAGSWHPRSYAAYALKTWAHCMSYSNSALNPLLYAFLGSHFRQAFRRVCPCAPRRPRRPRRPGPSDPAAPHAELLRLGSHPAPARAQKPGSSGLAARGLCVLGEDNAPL
How it was run: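 HEK293 cells stably expressing human KISS1R were plated 18 h at 37 °C, loaded with calcium dye for 1 h at 37 °C, then given compound by pin tool. Fluorescence (Ex/Em 480/540) was read kinetically for 3 min.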

[4] = G protein-coupled receptor (GPCR) small molecule agonists, calcium flux assay: HEK293 wild type cell line counter screen (AID 1920065)
How it was run: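 Cells were plated and cultured 18 h at 37 C/5% CO2, then loaded with calcium dye for 1 h at 37 C. Compounds in DMSO were pin-transferred in agonist mode, and fluorescence (Ex/Em 480/540) was read kinetically for 3 min at 1 s intervals.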

[5] = p53 small molecule agonists, cell-based qHTS assay with human liver microsomes (AID 1963577)
How it was run: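 Fluorescence of the beta-lactamase reporter in p53RE-bla cells, detected with LiveBLAzer substrate (2 h, room temperature, dark), served as the read-out after 16 h compound exposure at 37 C with human liver microsomes and NADPH, each 0.5 mg/mL final.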

[6] = p53 small molecule agonists, cell-based qHTS assay with rat liver microsomes (AID 1963578)
How it was run: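 Cells carrying a p53 response element–beta-lactamase reporter were plated and rested 5 h, then dosed with compound in DMSO plus rat liver microsomes and NADPH, each at 0.5 mg/mL final. After 16 h at 37 C, LiveBLAzer substrate was added for 2 h.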

[7] = p53 small molecule agonists, cell-based qHTS assay with human liver microsomes: qHTS cell viability counter screen (AID 1963579); further: nearly all actives have a fitted effect of over 45% in size
How it was run: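 Cytotoxicity counter screen: p53RE-bla, 4,000 cells/well; 5 h settle, 37 C/5% CO2; cpd + HLM 0.5 mg/mL + NADPH 0.5 mg/mL (final); 16 h, 37 C; CellTiter-Glo, 30 min RT, luminescence.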

[8] = p53 small molecule agonists, cell-based qHTS assay with rat liver microsomes: qHTS cell viability counter screen (AID 1963580); further: nearly all actives have a fitted effect of over 45% in size
How it was run: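 Viability is assessed in parallel with the p53 reporter read: HCT-116 p53RE-bla cells receive compounds plus rat microsomes and NADPH (0.5 mg/mL final apiece), incubate 16 h at 37 C, and then CellTiter-Glo luminescence is recorded.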

[9] = p53 small molecule agonists, cell-based qHTS assay (AID 1963582; active means well fitted activation curve with a large enough effect in the signal ratio in the repeat runs, not every such curve was filed as active; the % refers to the signal ratio)
How it was run: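 p53RE-bla beta-lactamase reporter cells rested 5 h at 37 C/5% CO2, then received compounds in DMSO by pin transfer and were incubated 16 h at 37 C. LiveBLAzer B/G FRET substrate was loaded for 2 h at room temperature before fluorescence reading.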

[10] = molecular target: 5-hydroxytryptamine receptor 2A (Homo sapiens) (UniProt P28223); assay: 5-hydroxytryptamine receptor 2A (HTR2A) small molecule antagonists, cell-based qHTS assay (AID 1963586); further: nearly all actives have a fitted effect of over 45% in size
Chain of 5-hydroxytryptamine receptor 2A (Homo sapiens) (P28223 whole entry, looked up): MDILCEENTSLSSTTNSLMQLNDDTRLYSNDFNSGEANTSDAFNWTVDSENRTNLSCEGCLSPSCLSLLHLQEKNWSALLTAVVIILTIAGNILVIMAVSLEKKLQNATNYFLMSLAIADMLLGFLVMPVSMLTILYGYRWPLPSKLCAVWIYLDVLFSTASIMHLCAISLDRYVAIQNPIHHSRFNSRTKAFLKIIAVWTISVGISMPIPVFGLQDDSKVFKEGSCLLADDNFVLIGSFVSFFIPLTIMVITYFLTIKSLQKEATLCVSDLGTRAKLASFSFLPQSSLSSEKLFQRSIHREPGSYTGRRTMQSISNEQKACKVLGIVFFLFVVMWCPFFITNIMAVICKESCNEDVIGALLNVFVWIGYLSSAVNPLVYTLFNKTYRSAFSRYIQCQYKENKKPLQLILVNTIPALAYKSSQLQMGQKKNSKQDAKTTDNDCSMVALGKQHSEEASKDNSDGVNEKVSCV
How it was run: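 Antagonist-mode intracellular calcium assay: DOI (4 nM) added after 5 min compound pre-incubation at room temperature to dye-loaded HTR2A-CHO cells. Fluorescence followed for 3 min, sampled every second.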

[11] = molecular target: 5-hydroxytryptamine receptor 2A (Homo sapiens) (UniProt P28223); assay: 5-hydroxytryptamine receptor 2A (HTR2A) small molecule agonists, cell-based qHTS assay (AID 1963587); further: nearly all actives have a fitted effect of over 30% in size
How it was run: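 CHO cells stably expressing human HTR2A, plated 18 h, loaded with calcium dye 1 h at 37 C. Agonist mode: compounds added and intracellular calcium fluorescence recorded kinetically for 2 min at 1 sec intervals.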

[12] = molecular target: Muscarinic acetylcholine receptor M1 (Homo sapiens) (UniProt P11229); assay: Cholinergic receptor muscarinic 1 (CHRM1) small molecule antagonists, cell-based qHTS assay (AID 1963588); further: nearly all actives have a fitted effect of over 40% in size
Chain of Muscarinic acetylcholine receptor M1 (Homo sapiens) (P11229 whole entry, looked up): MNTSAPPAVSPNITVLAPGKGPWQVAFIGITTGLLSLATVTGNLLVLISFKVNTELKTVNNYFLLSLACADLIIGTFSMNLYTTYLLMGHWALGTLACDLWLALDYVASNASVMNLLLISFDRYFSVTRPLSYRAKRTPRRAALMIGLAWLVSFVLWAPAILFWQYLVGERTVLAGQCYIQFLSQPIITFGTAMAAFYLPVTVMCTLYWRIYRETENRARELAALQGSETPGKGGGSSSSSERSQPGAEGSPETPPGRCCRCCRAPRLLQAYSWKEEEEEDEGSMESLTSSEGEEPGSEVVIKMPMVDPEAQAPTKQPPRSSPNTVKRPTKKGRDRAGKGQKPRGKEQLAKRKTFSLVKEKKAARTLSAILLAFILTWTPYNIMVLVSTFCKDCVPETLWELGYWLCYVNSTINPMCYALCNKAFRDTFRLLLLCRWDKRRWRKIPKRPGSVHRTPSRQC
How it was run: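 CHRM1-CHO calcium-flux assay, antagonist mode. Cells were seeded 18 h, dye-loaded 1 h at 37 C and given compound for 5 min at RT, then acetylcholine was added at 50nM. FDSS fluorescence was read 3 min; 15 concentrations, three runs.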

[13] = molecular target: Muscarinic acetylcholine receptor M1 (Homo sapiens) (UniProt P11229); assay: Cholinergic receptor muscarinic 1 (CHRM1) small molecule agonists, cell-based qHTS assay (AID 1963589); further: nearly all actives have a fitted effect of over 35% in size
How it was run: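 CHO cells stably expressing human CHRM1, seeded 18 h at 37 C/5% CO2, dye-loaded 1 h at 37 C, then given compound in agonist mode; intracellular calcium fluorescence read kinetically at 1 s intervals. Fifteen concentrations, three independent runs.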

[14] = cAMP Responsive Elements (CRE) small molecule agonists, cell-based qHTS assay (AID 1963590)
How it was run: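 CRE-bla HEK 293T cells in DMEM with 10% dialyzed FBS, NEAA, pyruvate and 25 mM HEPES were plated 18 h at 37 C/5% CO2, then exposed to compounds in DMSO for 3 h before LiveBLAzer B/G FRET substrate addition.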

[15] = molecular target: Beta-2 adrenergic receptor (Homo sapiens) (UniProt P07550); assay: Adrenergic beta2 receptor (ADRB2) small molecule antagonists, cell-based qHTS assay (AID 1963592); further: series mostly up to about 92 µM; nearly all actives have a fitted effect of over 50% in size
Chain of Beta-2 adrenergic receptor (Homo sapiens) (P07550 whole entry, looked up): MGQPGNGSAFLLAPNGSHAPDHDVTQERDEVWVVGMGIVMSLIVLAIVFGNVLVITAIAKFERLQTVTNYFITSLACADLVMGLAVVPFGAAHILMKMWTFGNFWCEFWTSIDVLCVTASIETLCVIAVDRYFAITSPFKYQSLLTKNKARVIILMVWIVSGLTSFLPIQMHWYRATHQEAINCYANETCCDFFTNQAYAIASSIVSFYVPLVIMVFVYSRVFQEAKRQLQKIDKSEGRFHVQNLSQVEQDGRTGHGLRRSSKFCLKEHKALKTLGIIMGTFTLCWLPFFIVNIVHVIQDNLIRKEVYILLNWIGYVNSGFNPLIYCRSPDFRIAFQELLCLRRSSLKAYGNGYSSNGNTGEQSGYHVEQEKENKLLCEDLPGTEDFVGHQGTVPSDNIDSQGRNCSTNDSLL
How it was run: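 Cells (CHO, stable ADRB2 overexpression) incubated 18-20hr at 37C; compounds added from DMSO; agonist mix (1nM isoproterenol, 100uM IBMX, 25uM Ro-20-1724) added; 0.5hr RT; d2-cAMP and anti-cAMP-cryptate added; 1hr RT; 665/615 nm read.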

[16] = molecular target: D(2) dopamine receptor (Homo sapiens) (UniProt P14416); assay: Dopamine D2 receptor (DRD2) small molecule agonists, cell-based qHTS assay (AID 1963594); further: nearly all actives have a fitted effect of over 35% in size
Chain of D(2) dopamine receptor (Homo sapiens) (P14416 whole entry, looked up): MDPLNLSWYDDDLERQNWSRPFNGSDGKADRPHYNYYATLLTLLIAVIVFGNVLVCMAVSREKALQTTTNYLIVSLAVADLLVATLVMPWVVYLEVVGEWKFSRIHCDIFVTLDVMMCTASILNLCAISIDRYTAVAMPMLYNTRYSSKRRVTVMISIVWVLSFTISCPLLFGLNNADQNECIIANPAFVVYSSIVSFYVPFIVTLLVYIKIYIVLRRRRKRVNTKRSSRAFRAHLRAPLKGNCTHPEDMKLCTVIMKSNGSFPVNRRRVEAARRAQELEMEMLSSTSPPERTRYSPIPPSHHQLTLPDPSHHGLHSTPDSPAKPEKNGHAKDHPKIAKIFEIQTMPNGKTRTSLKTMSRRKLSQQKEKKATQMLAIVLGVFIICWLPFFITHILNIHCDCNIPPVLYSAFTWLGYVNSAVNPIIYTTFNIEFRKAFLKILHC
How it was run: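 HEK293 cells stably expressing human DRD2, pre-treated with PDE inhibitor Ro20-1724 (0.1 mM final) and compound 10 min at room temperature, then stimulated with NKH477 (200nM […]) for 30 min. cAMP read by HTRF (665/620 nm).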

[17] = molecular target: D(2) dopamine receptor (Homo sapiens) (UniProt P14416); assay: Dopamine D2 receptor (DRD2) small molecule antagonists, cell-based qHTS assay (AID 1963595; active means well fitted inhibition curve with a large enough effect in the signal ratio in the repeat runs, with a control signal flat; the % refers to the signal ratio)
How it was run: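 HEK293 cells stably expressing DRD2 were preincubated with 0.1 mM Ro20-1724, then with compound for 10 min at room temperature. Cells were stimulated with 200 nM NKH477 plus 12 nM quinpirole for 30 min, and cAMP was read by HTRF.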

[18] = p53 small molecule agonists, cell-based qHTS assay: qHTS cell viability counter screen (AID 1963581); further: nearly all actives have a fitted effect of over 45% in size
How it was run: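 p53RE-bla HCT-116 cells were exposed to compounds for 16 h at 37 C; after the beta-lactamase FRET read in the same wells, CellTiter-Glo was added and luminescence (intracellular ATP) read after 30 min at room temperature.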

[19] = cAMP Responsive Elements (CRE) small molecule antagonists, cell-based qHTS assay (AID 1963591; active means well fitted inhibition curve with a large enough effect in the signal ratio in the repeat runs, not every such curve was filed as active; the % refers to the signal ratio)
How it was run: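 CRE-bla HEK293T cells were plated 18 h at 37 °C/5% CO2, pinned with compound in DMSO, then stimulated with NKH477 at 0.25 uM final for 3 h. LiveBLAzer B/G FRET substrate was added and plates incubated 2 h at room temperature.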

Measured: Potency

COC(=O)C(C)O (centres undefined)
not listed: [18] | [19]
inactive: all other assays above

Cn1cccc1
not listed: [10] | [15] | [17]
inactive: all other assays above

O=c1c(-c2ccccc2)c1-c1ccccc1
active: [1] 1190 nM | [2] 2660 nM
not listed: [9] | [14] | [18] | [19]
inactive: all other assays above

CC(=O)O[C@@H]1CC2CCC1(C)C2(C)C (some centres undefined)
not listed: [9] | [15] | [18]
inactive: all other assays above

O=C1CCCCCCCCCCOCCCCO1
active: [2] 30600 nM
not listed: [11] | [12]
inactive: all other assays above

O=C1OC(=O)C2C3C=CC(C3)C12 (centres undefined)
not listed: [16] | [18]
inactive: all other assays above

C=C[C@@H](C)CCC=C(C)C
not listed: [13] | [16] | [17]
inactive: all other assays above
